This is an account of results in PubChem BioAssay AID2315 (National Center for Advancing Translational Sciences (NCATS), 2010).

A word on the inhibition: it is the change of the read-out against control, counted positive when it falls.

Structures are written as SMILES. Out of some 290,000 compounds screened, about 27,000 (9.3%) were called active. This is one part of a sample in which actives are shown more often than they occur. Values without a mark were called inactive. No stated cut-off is given here; in the data, active means inhibition mostly above about 28% (no sharp cut-off); inactive means mostly below about 43%.

The nature of the assay: A qHTS for Small Molecule Inhibitors of Shiga Toxin. Further: 0% is about no effect. The note with it: Vero cells, Shiga toxin protein synthesis inhibition reporter; at 38.7 µM, hits give high values. A general note: In qHTS, concentration-response curves come from the screen itself.
In the case of `CCNC(=O)COC(=O)CCNC(=O)c1cccc(C)c1`, the inhibition was 43.3%. Then `Cc1cc(NC(=O)CSCc2ccccc2C)no1`, with 48.6%; and `O=C(O)c1ccccc1-c1ccccc1C(=O)Nc1cccc2ccccc12`, with -18.7%; and `N#Cc1c(NC(=O)C2CCCO2)sc2c1CCCCC2` (stereo not given), with 82.7% (active). On to `COc1ccc(-c2cc(=O)oc3cc(OC(C)C(=O)Nc4ccc(CN5CCOCC5)cc4)ccc23)cc1` (stereo not given), for which the inhibition is -3.54%.

For `COc1ccc(-c2ccc(C3C4C=CCCC4(C)C(=O)N3Cc3ccccc3)c(F)c2)cc1OC` (stereo not given), the inhibition was -1.56%.

For `COCCNc1ccc(-c2n[nH]c(=O)c3ccccc23)cc1[N+](=O)[O-]`, the inhibition was -2.3%. Regarding `O=C(CSc1ccc(-c2cccs2)nn1)Nc1ccccc1F`, the inhibition is 32.3%. The same measure for `S=c1[nH]nc(CSCc2ccc(Cl)cc2Cl)n1-c1ccccc1`: -6.51%; for `Cc1nc(-c2ccccc2)sc1-c1nc(-c2ccccc2)ncc1S(=O)(=O)c1ccccc1`: -10.1%; for `CCOC(=O)CC1COCCN1C(=O)c1cc(COc2ccc(F)c(F)c2)on1` (stereo not given): 72.8% (active). The same measure for `CCC1Sc2ccc(S(=O)(=O)CCC(=O)NCc3cccs3)cc2NC1=O` (stereo not given): -5.71%; for `Cc1cnc(NC(=O)CSc2nnc(-c3ccccc3)n2Cc2ccccc2)s1`: -7.47%; for `CCOC(=O)c1sc(=NC(=O)/C=C/c2cccs2)n(C)c1C`: 88% (active). For the molecule `CCOc1ccc(N2CC(C(=O)NCc3ccccn3)CC2=O)cc1` (stereo not given), the inhibition was -7.37%. Then `Cn1c(N2CCOCC2)c(C=O)c2ccccc21`, with -1.16%. For the molecule `COC(=O)c1ccc(OC(=O)c2nn(C)cc2Cl)c(OC)c1`, the inhibition is 8.13%. As to `CCC(C(=O)NCc1cccnc1)n1nc(C)c2sc3ccccc3c2c1=O` (stereo not given), the inhibition was -2.63%. In the case of `O=C(NCc1csc(-c2cccs2)n1)C1CC1`, the inhibition is 68.5% (active). Then `O=C(CCN1C(=O)C2C3CCC(C3)C2C1=O)Nc1ccc(Cl)cc1Cl` (stereo not given), with 30.5%; and `Cc1ccc(CCN2CC(C(=O)NCCc3ccccc3)CC2=O)cc1` (stereo not given), with 16.6%. `CC(=O)c1ccc(NC(=O)c2sc3nc4n(c(=O)c3c2C)CCCCC4)cc1`: the inhibition is 81.1% (active). Consider `CC(CN1CCC(n2nccc2NC(=O)C2CCCC2)CC1)c1ccccc1` (stereo not given), for which the inhibition is -13%.

In the case of `Cc1cccc(-n2cc(CN3CCN(C(=O)c4ncn[nH]4)CC3)c(-c3cccc(F)c3)n2)c1`, the inhibition was 63.8% (active). For `COc1cccc(-c2cc3nc4c(c(N5CCC6(CC5)OCCO6)n3n2)CCCC4)c1`, the inhibition is 63.6% (active). The same measure for `O=C(CC1CCCCC1)NCc1ccco1`: -2.21%; for `O=S(=O)(ON(c1ccccc1)S(=O)(=O)c1ccccc1)c1ccccc1`: -5.69%.

`O=C(c1cnn(-c2ccc(Cl)cc2)c1)c1ccccc1O`: the inhibition was 59.4% (active). For the molecule `CC(C)Nc1ccc(-n2nc3ccccc3[n+]2[O-])cc1`, the inhibition was 38.2% (active).

Take `O=C(/C=C\c1ccc2c(c1)OCO2)NC1(C(=O)Nc2ccc3c(c2)OCCO3)CCCCC1`: the inhibition was -4.85%.

For `COc1cccc(-c2cc(C(=O)N/N=C/c3ccc(OC)c(COC(C)=O)c3)c3ccccc3n2)c1`, the inhibition is 13.2%. For the molecule `O=C(NC(=S)Nc1ncccn1)c1ccccc1Br`, the inhibition is 9.32%. As to `Cc1cccc(-n2c(C)cc(/C=N/NC(N)=S)c2C)c1`, the inhibition was -4.48%.

Consider `N#CC1=C(N)Oc2c(c(=O)oc3ccccc23)C1c1ccccc1OC(=O)c1cccs1` (stereo not given), for which the inhibition is -8.1%. Consider `O=C(N/N=C/c1ccc(O)cc1)/C(=C/c1ccc([N+](=O)[O-])cc1)NC(=O)c1ccccc1`, for which the inhibition is 3.28%. Then `Cc1ccc(-n2c(C)cc(/C=N/Nc3ccc([N+](=O)[O-])cn3)c2C)c(C)c1`, with 50.3%.

On to `Cc1c(C(C)(C)O)[nH]c2ccc(C#N)cc12`, for which the inhibition was 7.17%. Consider `CCc1ccc(Nc2ncc3c(n2)CC(c2ccco2)CC3=O)cc1` (stereo not given), for which the inhibition is 72.5% (active). The same measure for `COc1cccc(C(C(=O)NC2CCCC2)N(C(=O)c2ccco2)c2cccc(C(C)=O)c2)c1OC` (stereo not given): -12.2%; for `COC(=O)COc1ccc2c(c1C)O/C(=C\c1ccco1)C2=O`: 15%; for `Nc1nonc1-n1nnc(C(=O)N/N=C/c2c[nH]c3ccccc23)c1-c1ccccc1`: -17%. Then `CCOC(=O)c1cnc(Nc2nc3ccccc3o2)nc1CSC(=S)N1CCCCC1`, with 36.8%; and `COc1ccc(NC(=O)c2sc(N)nc2-c2ccccc2)cc1`, with 9.77%; and `COc1ccc(S(=O)(=O)NC(C)c2ccccc2)cc1C(=O)N1CCCCC1` (stereo not given), with -7.47%. Regarding `CC(=O)Oc1cccc(N2C(=O)C3CC=C(Cl)CC3C2=O)c1` (stereo not given), the inhibition was -2.36%. On to `COc1ccc(C2=Nn3c(nnc3-c3ccccc3O)SC2)cc1`, for which the inhibition was 42.8% (active).

In the case of `O=C(COC(=O)c1c2c(nc3ccccc13)CCCC2)c1ccc(Br)s1`, the inhibition was 91.1% (active). In the case of `COc1ccc(N2CCN(C(=O)c3cn(C)c4ccc(S(=O)(=O)N5CCOCC5)cc4c3=O)CC2)cc1`, the inhibition is -3.12%. Then `O=[N+]([O-])c1ccc2c(c1)Nc1nc3ccccc3nc1N2`, with 119% (active). Take `CCNc1nc(NCC)nc(N/N=C/c2ccc(O)c(OC)c2)n1`: the inhibition was -4.76%. On to `COc1ccc2cc(S(=O)(=O)Nc3ccccn3)ccc2c1`, for which the inhibition is -1.18%. Consider `N#C/C(=C1\CCCN1)c1nc(-c2ccccc2)cs1`, for which the inhibition was 76.5% (active).

With `COC(=O)/C=C/C(=O)NCc1ccco1`, the inhibition is 18.7%.

In the case of `CN(C)CCCN(C(=O)c1ccc(S(=O)(=O)N2CCCc3ccccc32)cc1)c1nc2ccc(F)cc2s1`, the inhibition is -2.08%. Regarding `O=C(CCN1CCN(C/C=C/c2ccccc2)CC1)Nc1ccccc1Cl`, the inhibition is 2.18%. Then `COc1ccccc1OCCCC(=O)Nc1ccc2c(c1)OCCO2`, with 20.5%; and `Cc1occc1C(=O)Nc1cccc(Cn2cccn2)c1`, with 39.7%; and `Cc1ccc(-c2nc3ccccc3[nH]2)cc1NC(=O)c1sc2ccccc2c1Cl`, with -6.19%. The same measure for `CC1(C)Cc2c(sc(NC(=O)C(=O)N3CCOCC3)c2C#N)CO1`: -10.6%; for `Nn1c(SCc2ccccc2)nnc1C1CCCCC1`: 101% (active).

`COc1ccc(/C=N/NS(=O)(=O)c2ccc(NC(C)=O)cc2)cc1`: the inhibition was 24.7%.

For the molecule `Clc1ccc(-c2csc(-c3ccncc3)n2)cc1`, the inhibition was 78.2% (active). For the molecule `CC(C)Oc1ccc(CN2CCC(n3nccc3NC(=O)c3cccnc3)CC2)cc1`, the inhibition is -10.5%.

Turning to `CCOc1ccc(S(=O)(=O)NCc2ccc3c(c2)OCO3)cc1C`, the inhibition is -11.3%.

On to `COc1cccc(C(=O)c2sc3nc(-c4ccccc4)cc(C(F)(F)F)c3c2N)c1`, for which the inhibition is -1.9%. The same measure for `O=C(Nc1ccc2c(c1)OCCO2)C(c1ccc(F)cc1)N1CCCCC1` (stereo not given): 5.25%; for `CCNC(=O)CCc1nc(-c2ccc(C)cc2)no1`: 34.3%; for `O=C(Nc1ccc2nc3n(c(=O)c2c1)CCCCC3)c1ccccc1Cl`: 40.7%.

In the case of `CC1CCN(C(=S)NC(=O)c2ccccc2Br)CC1`, the inhibition was 14.3%. Then `Cc1nc(SCC(=O)Nc2cc(C)on2)c2c(C)c(C)sc2n1`, with 12.3%. With `COCc1ccc(C(=O)NC2CC(C)(C)Cc3c2cnn3-c2ccc(C)cc2)o1` (stereo not given), the inhibition was 21.9%. With `C=C(C)CSc1nc(N)c2c3c(sc2n1)CCC3`, the inhibition is 77.1% (active).

Turning to `COc1cccc(C2Nc3cccc4cccc(c34)N2)c1`, the inhibition is -2.47%. On to `O=C(CN1C(=O)c2ccccc2S1(=O)=O)NC1CCCCC1`, for which the inhibition is -0.163%.

For the molecule `Cc1cccc(N2C(=O)SC(N(CC(=O)O)c3cccc(C)c3)C2=O)c1` (stereo not given), the inhibition is 49.7%.

As for `Cc1ccc2c(c1)C(c1ccccc1)N(C(=O)c1ccc(F)cc1)CC(=O)N2` (stereo not given), the inhibition was -4.25%. Then `Oc1ccc(CNc2ccccc2O)cc1`, with 120% (active). Regarding `NC(=O)Nc1ccccc1C(=O)NCCc1ccccc1`, the inhibition was 83.7% (active).

Take `CCCNC(=O)CSc1nc(Cc2ccccc2)nc2ccccc12`: the inhibition was -9.69%. As to `COc1cc2ccccc2cc1C(=O)Nc1ccc(NC(=O)c2cccs2)cc1`, the inhibition is 15.8%. The same measure for `COc1ccc(-c2nn(-c3ccccc3)cc2C(=O)Nc2nc(CC(C)=O)ns2)cc1`: -2.47%.

For the molecule `COc1ccc(-c2csc(Cc3nc(O)cs3)n2)cc1`, the inhibition was 94.8% (active). The same measure for `COc1ccc(C(=O)N[C@H](C(=O)NCc2ccccc2)C(C)C)cc1`: 2.84%; for `CCn1c2ccccc2c2cc(NC(=O)COC(=O)c3ccccc3Br)ccc21`: -4.15%. On to `Cc1ccc(NC(=O)C2CCN(S(=O)(=O)c3ccc4c(c3)NC(=O)CO4)CC2)cc1C`, for which the inhibition was -2.09%. Turning to `Cc1nn(C)cc1C(=O)NNC(=S)Nc1ccc(Cl)cc1`, the inhibition is 3.52%. Then `COC(=O)c1sccc1NC(=O)c1cc(OC)c(OC)c(OC)c1`, with 14.1%; and `CCOc1cc2[nH]c(=S)n(Cc3ccc(C(=O)N4CCN(C)CC4)cc3)c(=O)c2cc1OCC`, with 6.6%. The same measure for `CC(=O)N(C)c1ccc(NC(=O)C(F)(F)F)cc1`: 13.5%; for `COCc1ccc(CN2CCC(Oc3ccc(C(=O)NCc4ccccn4)cc3)CC2)o1`: -9.34%. The same measure for `O=C(Cn1nc([N+](=O)[O-])nc1Br)NC1CCCCC1`: -1.71%; for `COC(=O)c1ccccc1NC(=O)C1(S(=O)(=O)c2ccc(Cl)cc2)CC1`: -19.5%. Take `O=C(CSc1cccc[n+]1[O-])c1ccc(-c2ccccc2)cc1`: the inhibition was 142% (active). Turning to `N/C(=N\OC(=O)N1c2ccccc2Sc2ccccc21)c1ccc(Br)cc1`, the inhibition was -3.87%.

In the case of `CCOC(=O)C1(Cc2ccccc2C)CCCN(C(=O)CCc2c(C)noc2C)C1` (stereo not given), the inhibition was 15.6%. Turning to `CSc1ccc(S(=O)(=O)N2CCC(C(=O)NCCc3ccccc3)CC2)cc1`, the inhibition is 56.2%. Then `Cc1cc(Cl)ccc1NC(=S)N1CCC(C(N)=O)(N2CCCCC2)CC1`, with -10.1%. The same measure for `O=C(Nc1c2c(nn1-c1cccc(Cl)c1)CS(=O)(=O)C2)c1cccs1`: 2.33%; for `O=C(NNC(=O)C1CCCC1)c1ccc(F)cc1`: 10.8%. Then `Cc1cccc(NC(=O)CSCC(=O)Nc2nnc(C3CC3)s2)c1`, with 14.9%.
